The whole screen tested about 2,100 compounds, of which about 770 (37%) were called active.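 The calls were made as follows: active = by-eye trace score of 1 for enhancers or -1 for inhibitors, so actives lie on both sides (some results past the limit were not filed as active); inactive = score 0, or 3 fluorescent, or 4 baseline rise.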 The list shows a part of the results.

G protein-activated inward rectifier potassium channel 2 (Homo sapiens) + G protein-activated inward rectifier potassium channel 1 (Homo sapiens), sequence (P48051 whole entry, looked up): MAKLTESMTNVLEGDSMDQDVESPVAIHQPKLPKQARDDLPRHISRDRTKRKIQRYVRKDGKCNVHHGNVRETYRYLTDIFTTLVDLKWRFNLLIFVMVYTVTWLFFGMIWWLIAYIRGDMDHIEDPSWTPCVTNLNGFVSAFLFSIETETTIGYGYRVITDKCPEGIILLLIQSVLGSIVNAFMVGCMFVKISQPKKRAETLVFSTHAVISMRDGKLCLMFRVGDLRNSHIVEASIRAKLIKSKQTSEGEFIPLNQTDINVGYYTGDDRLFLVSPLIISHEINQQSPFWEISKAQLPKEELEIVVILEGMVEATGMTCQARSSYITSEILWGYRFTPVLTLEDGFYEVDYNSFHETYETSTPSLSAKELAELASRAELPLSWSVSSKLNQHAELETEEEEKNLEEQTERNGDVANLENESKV
G protein-activated inward rectifier potassium channel 2 (Homo sapiens) + G protein-activated inward rectifier potassium channel 1 (Homo sapiens), sequence (P48549 whole entry, looked up): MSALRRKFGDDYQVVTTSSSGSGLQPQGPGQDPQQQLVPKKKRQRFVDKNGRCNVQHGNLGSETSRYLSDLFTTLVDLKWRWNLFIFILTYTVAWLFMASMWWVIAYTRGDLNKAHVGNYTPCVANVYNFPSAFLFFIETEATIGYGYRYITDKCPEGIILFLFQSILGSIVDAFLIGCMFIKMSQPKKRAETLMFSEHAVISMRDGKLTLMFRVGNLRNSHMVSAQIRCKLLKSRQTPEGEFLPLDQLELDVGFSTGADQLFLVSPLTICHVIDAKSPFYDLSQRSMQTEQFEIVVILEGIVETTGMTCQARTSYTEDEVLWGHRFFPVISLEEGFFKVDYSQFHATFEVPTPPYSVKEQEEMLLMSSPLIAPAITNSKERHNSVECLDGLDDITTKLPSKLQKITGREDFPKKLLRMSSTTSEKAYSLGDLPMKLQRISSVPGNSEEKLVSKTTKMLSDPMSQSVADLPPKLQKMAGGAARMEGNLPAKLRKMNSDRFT

This assay concerns the target G protein-activated inward rectifier potassium channel 2 (Homo sapiens) + G protein-activated inward rectifier potassium channel 1 (Homo sapiens) (UniProt P48051+P48549). Nature of the assay: GIRK1/2 thallium flux modulators, retest, confirmation, cell-based, HEK293 rmGlu8/hGIRK1/2, FluoZin-2 (AID 623911). To be noted: HEK293 rmGlu8/hGIRK1/2, thallium flux FluoZin-2; actives lie on both sides; glutamate co-added at its EC20 level.
Regarding `C/C(=N\NC(=O)c1csc(C)c1C)c1ccc(Cl)s1`, the manual score is 0 (inactive). Consider `COc1cc2c(cc1NC(=O)COc1ccccc1OC)oc1ccccc12`, for which the manual score is 0 (inactive). With `O=C(Nn1cnnc1)c1cc2cc(Br)ccc2oc1=O`, the manual score is 0 (inactive). As for `CCOC(=O)c1c(NS(=O)(=O)c2cccc(OC)c2)sc2c1CCC2`, the manual score was 1 (active). In the case of `CC(C)CC(NS(=O)(=O)c1ccc2c(c1)oc(=O)n2C)C(=O)NC1CCCc2ccccc21` (stereo not given) it was 0 (inactive); in that of `O=C(C1CCCN(Cc2cccs2)C1)N1CCCCCC1` (stereo not given), 0 (inactive); in that of `CCCCOC(=O)Nc1ccc(C(=O)OCCC)cc1`, 0 (inactive). Turning to `CCCn1c(=O)c2ccccc2n2c(SCc3nc4ccccc4s3)nnc12`, the manual score is 0 (inactive). With `CCOC(=O)Cn1c(=O)oc2cc(S(=O)(=O)NCCCc3ccccc3)ccc21`, the manual score was 0 (inactive). In the case of `CCCCOC(=O)c1ccc(NC(=S)NC(=O)c2c(Cl)cnn2CC)cc1` it was 1 (active); in that of `COc1ccc2nc3oc(C(=O)Nc4ccc(OC)c(OC)c4)cc3cc2c1`, 0 (inactive). As for `CCCc1nc2ccccc2c(=O)n1/N=C/c1c(C)[nH]n(-c2ccc(C)cc2)c1=O`, the manual score was 1 (active). The result for `Cc1ccc(C)c(N=C2CCCN2Cc2ccccc2)c1C#N` reads -1 (active); that for `CN1CCN(CC(=O)N2c3ccccc3C(C)(c3ccc(Cl)cc3)CC2(C)C)CC1` (stereo not given), -1 (active); that for `CCCOc1cccc(C(=O)NC(=S)Nc2cccc(C(F)(F)F)c2)c1`, 0 (inactive).

Turning to `CCOC(=O)CSc1nc2c(sc3ccccc32)c(=O)n1CCCN1CCOCC1`, the manual score was -1 (active).

On to `COc1ccccc1N1CCN(C(=O)CCn2c(=O)[nH]c3ccsc3c2=O)CC1`, for which the manual score is 0 (inactive).

Consider `CCCn1c(O)c(N=NC(=O)c2ccco2)c2ccccc21`, for which the manual score was 1 (active). In the case of `NC(=O)c1ccc(Cc2ncc(C(F)(F)F)cc2Cl)s1` it was 0 (inactive); in that of `CCOc1ccccc1C(=O)N1c2ccccc2Sc2ccccc21`, -1 (active). For the molecule `CCOC(=O)N1CCN(c2c(F)cc3[nH]c(=S)[nH]c3c2Br)CC1`, the manual score was -1 (active). Take `C/C(=N\NC(N)=S)c1ccc(Cl)s1`: the manual score is 0 (inactive). The result for `COc1ccc(/C=N/n2c(-c3cccs3)n[nH]c2=S)cc1` reads 1 (active). Turning to `Cc1cccc(C(=O)NC(=S)Nc2ccccc2C(F)(F)F)c1`, the manual score was 0 (inactive). As for `c1ccc2c(Nc3nnc(-c4ccncc4)s3)cccc2c1`, the manual score is 0 (inactive).

On to `O=C(NC(=S)NCCc1ccccc1)c1ccco1`, for which the manual score is 1 (active). Regarding `CC1=CC(=O)OC1Cc1ccncc1` (stereo not given), the manual score is 0 (inactive). The result for `Cc1ccc(C2CC2C(=O)NNC(=S)Nc2ccc(Cl)cc2)cc1` (stereo not given) reads 0 (inactive); that for `CCCCCNC(=O)c1ccc2c(=O)[nH]c3c(C(=O)NCC4CCCO4)sc(=S)n3c2c1` (stereo not given), 0 (inactive); that for `O=C(/C=C/c1ccccc1)NC(NC(=S)Nc1cccc(Cl)c1)C(Cl)(Cl)Cl` (stereo not given), 1 (active).
